Assay outcomes deposited in PubChem BioAssay by National Center for Advancing Translational Sciences (NCATS).
In the library only some 6.2% were active in any assay of this set; here they are far more common.
FMDV antiviral – antivirals against foot and mouth disease virus | actives 1.2% (n = 410,000) | Potency, µM (titrated, usually from 57.9 µM), most hits filed as inhibitors | FMDV antiviral cell-based qHTS; calls by dose curve; tested in HEK293T cells; also: read-out not given here; nearly all actives have a fitted effect of over 45% in size
HCMV inh – inhibitors of human cytomegalovirus | HFF cells, HCMV-luciferase reporter, 72 h; active compounds read low | activity change, negative = inhibition, % at 57.5 µM | actives 4.5% (n = 410,000); in the data active = activity change below about -60%; inconclusive = no clear call, values can overlap the other calls; inactive = above about -39%
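Cell-based, HFFs, 1000 cells/well, 16 h 37C; cpds in DMSO + HCMV-luc, MOI 1 PFU/cell; 72 h 37C; OneGlo luminescence after 5 min RT; norm. to buffer vs Salinomycin 10uM.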
MARV entry inh – blocks Marburg virus binding to or entry into cells; Marburg virus pseudotyped entry inhibition, cell reporter; Potency, µM (titrated, usually from 37.8 µM), most hits filed as inhibitors; actives 1.8% (n = 300,000); AID 540276; calls by dose curve; tested in HEK293 cells
Lassa entry inh – Lassa virus entry inhibition. AID 540256. actives 1.2% (n = 300,000). Lassa virus pseudotype entry inhibition, cell reporter. Potency, µM (highest dose often 37.9 µM), actives largely listed as inhibitors; calls by dose curve; tested in HEK293 cells; also: nearly all actives have a fitted effect of over 50% in size
Numbers stand for hits; - = inactive; ? = inconclusive; . = no result given; ! = a repeat was not active.

SMILES | FMDV antiviral | HCMV inh | MARV entry inh | Lassa entry inh
O=C1CN(C(=O)CSc2nc3ccccc3n2CCc2ccccc2)c2ccccc2N1 | - | -60.2 | ? | -
Cc1cc2c(n1-c1ccc(C(=O)NCc3ccc(OC(C)C)cc3)cc1)CCCC2 | - | -99 | . | ?
CCOC(=O)c1c(C)[nH]c(CCC(=O)NCc2ccccc2C)c1C | - | - | . | -
COc1cccc(-c2cnc(C(O)c3c(C)cccc3C)[nH]2)c1 (stereo not given) | - | - | . | .
Cn1c(=O)c2c(nc(NCCc3ccccc3)n2Cc2ccc(F)cc2)n(C)c1=O | ? | - | . | .
CCC(=O)NC(c1ccco1)c1cc(Cl)c2cccnc2c1O (stereo not given) | - | -97 | ? | ?
COc1ccccc1CCNCc1cc2cccc(C)c2nc1-c1cccs1 | - | . | . | .
CCOC(=O)N1CC(C)N(CC(O)CN2CCOCC2)CC1C (stereo not given) | - | -88 | - | -
COc1ccc(-c2nc(CSCC(=O)N3CCN(c4ccccc4)CC3)c(C)o2)cc1 | 35.5µM | -64.8 | - | -
Cc1[nH]c2c(F)cccc2c1CC(=O)NCCN1Cc2ccccc2OC(C)C1 (stereo not given) | - | . | . | .
Cc1ccc(C)c(N2CCN(c3c(CN4CCCC4)c(=O)oc4ccccc34)CC2)c1 | - | - | ? | -
O=S(=O)(c1ccc(Cl)cc1)N1CCN(C(=S)Nc2ccc(F)c(Cl)c2)CC1 | - | -61.8 | ? | ?
Cc1ccc(CNC(=O)Cn2c(-c3cccs3)cc3cc(Cl)ccc32)cc1 | - | - | . | -
CC(C)NC(=O)c1ccc(-n2c(=S)[nH]c3ccccc3c2=O)cc1 | . | -84 | . | .
Cc1nn(-c2nc3ccccc3s2)c(C)c1Oc1ccccc1O | - | . | 4.6µM | ?
O=C(CSCc1ccc(F)cc1)N1CCN(c2ccccc2)CC1 | - | - | - | ?
CCCCCn1c(N)c(-c2nc3ccccc3s2)c2c([N+](=O)[O-])nn(CC)c(=O)c21 | - | - | 2.91µM | -
CCO[C@H]1OC(C(=O)N2CCN(C)CC2)=C[C@@H](C(C)(C)C)[C@@H]1CCCO | - | - | . | .
Cc1ccc(Sc2ccc(N3CCCC(C(=O)Nc4ccc(F)c(Cl)c4)C3)nn2)cc1 (stereo not given) | - | - | - | ?
CC(C)=CCc1c2c(c3occ(-c4ccc(O)cc4)c(=O)c3c1O)C=CC(C)(C)O2 | ? | -106 | . | .
COc1ccc(-c2nc3cnc(OC)nc3n(C[C@H]3CCCO3)c2=O)cc1 | - | . | . | .
CCCN(CCC)CC(O)Cn1cc(/C=C/C(=O)c2ccc(OCC)cc2)c2ccccc21 (stereo not given) | - | -105.9 | ? | ?
COc1cc(/C=C2\NC(=S)NC2=O)ccc1OCc1cccc(C(=O)O)c1 | - | - | ? | ?
CC(C)OC(=O)[C@H](C)NC(=O)N1CCc2nc(COc3ccccc3)c3c(c2C1)CO[C@@H](C)C3 | . | . | - | .
COc1ccc(-c2oc3ccc(-c4cc(OC)c(OC)c(OC)c4)cc3c2C(=O)c2ccc(OC)nc2)cc1 | - | -99.0 | . | .
SMILES | FMDV antiviral | HCMV inh | MARV entry inh | Lassa entry inh
CCOC(=O)c1ccc(NC(=O)CCCn2c(=O)c3cccn3c3cccnc32)cc1 | - | - | . | -
COc1ccccc1-c1c(C)[nH]n2c(=O)c(Cc3ccccc3)c(C)nc12 | ? | - | . | .
O=C(N/N=C/c1ccccc1O)c1ccc2c(c1)OCO2 | - | -91.9 | 5.01µM | ?
CC(=O)Nc1ccc(S(=O)(=O)N2CCc3c(Cl)cccc3C2)cc1 | - | -67 | . | .
COc1cc(C2C(C#N)=C(N)Oc3cc4c(cc32)OCO4)cc(OC)c1OC (stereo not given) | - | -86.1 | ? | ?
Fc1ccc(-c2noc3nc(NCC4CCCO4)ccc23)cc1 (stereo not given) | . | - | . | .
C[C@H]1[C@H](c2ccccc2)Oc2cccc(N3CCCC3)c2S(=O)(=O)N1Cc1cccc(F)c1 | . | - | . | .
CCc1ccc(N(C(=O)c2snc(C(N)=O)c2N)C(C(=O)NCC2CCCO2)c2ccco2)cc1 (stereo not given) | - | -60.4 | - | -
COc1ccccc1NC(=O)OC[C@@H]1CSCCS(=O)(=O)N1 | . | - | ? | .
CC1CCCCN1C(=O)Cn1cc(C=C2C(=O)N(C)C(=O)N(C)C2=O)c2ccccc21 (stereo not given) | - | -63 | - | -
CCC(c1nnnn1C(C)(C)C)N1CCN(c2cc(Cl)ccc2C)CC1 (stereo not given) | - | - | 10µM | 12.6µM
CSc1nnc(CNC(=O)c2c(-c3ccccc3)noc2C)n1-c1ccc(F)cc1 | - | . | . | .
CC(NC(=O)C(Cc1ccccc1)N1C(=O)C2C3CCC(C3)C2C1=O)c1ccccc1 (stereo not given) | - | -61 | - | ?
Cc1cc(C)cc(Oc2c(C(F)(F)F)oc3c(CN4CCCC(C)C4)c(O)ccc3c2=O)c1 (stereo not given) | - | - | - | -
O=C(CSc1ncc2c(n1)-c1cc(Cl)ccc1N(Cc1ccccc1)S2(=O)=O)NCc1ccccc1 | - | - | . | -
O=C(c1ccco1)N1CCN(Cc2c(Cl)cccc2Cl)CC1 | - | - | . | .
CCCCn1c(N)c(-c2nc3ccccc3s2)c2c([N+](=O)[O-])nn(CC)c(=O)c21 | - | - | ? | ?
CCOC(=O)c1c(S(=O)(=O)N2CCC(C(=O)Nc3ccc(OCC)cc3)CC2)c(C)n(C)c1C | - | - | . | -
Cc1ccc(S(=O)(=O)Nc2ccc(-c3ccc(N4CCCCCC4)nn3)cc2)cc1C | - | - | . | -
O=C(c1ccc(CS(=O)c2ccccc2Cl)o1)N1CCCCCC1 (stereo not given) | - | - | . | .
O=[N+]([O-])c1ccc2ncnc(N3CCN(Cc4ccc5c(c4)OCO5)CC3)c2c1 | ? | -80 | . | .
COC(=O)c1[nH]c2c(c1C)C(=O)CC(c1cc(OC)c(OC)c(OC)c1)C2 (stereo not given) | ? | -74 | . | .
CCNC(=S)NC1CC2CCCC(C1)N2Cc1ccc(C)cc1 (stereo not given) | - | - | . | .
COCC(=O)N1CCC[C@@]2(CCN(Cc3ccccc3)C2)C1 | - | . | . | .
CC(C)C[C@H](NC(=O)c1nc[nH]c1C(=O)N[C@@H](CC(C)C)C(=O)OC(C)(C)C)C(=O)OCc1ccccc1 | - | -101 | . | .
CCc1ccc2nc(N(CCCN(C)C)C(=O)c3ccc(S(=O)(=O)N4CCc5ccccc5C4)cc3)sc2c1 | - | -62 | ? | -
CCN(CC)S(=O)(=O)c1ccc(NC(=O)c2ccc3c(=O)n4c(nc3c2)CCCCC4)cc1 | 28.2µM | -93.0 | ? | ?
CC(C)C[C@H](NC(=O)C1OC1C(=O)O)C(=O)NCCCCN=C(N)N (stereo not given in full) | . | . | 4.11µM | ?
Cc1noc(/C=C/N(C)C)c1S(=O)(=O)N1CCN(c2ccccc2)CC1 | - | -86 | . | .
